The whole screen tested about 1,400 compounds, of which about 860 (61%) were called active. The set was probably picked from earlier hits. This is one part of a sample in which actives are shown more often than they occur.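 The calls were made as follows: active = inhibition reaching a set limit, 80% of the first screen's cutoff, at 20 µM in any replicate; inactive = the rest.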
These molecules were tested against DNA dC->dU-editing enzyme APOBEC-3A (Homo sapiens) (UniProt P31941) (assay: APOBEC3A deaminase inhibitors, retest, confirmation, selectivity assay for APOBEC3G inhibitor project, biochemical, single concentration, fluorescence readout (AID 493151;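 also: plate controls were DMSO wells with A3A for no effect and wells lacking A3A enzyme for full effect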)). Conditions: recombinant A3A, ssDNA deaminase UDG fluorescence assay; at 20 µM; hits give high values.
DNA dC->dU-editing enzyme APOBEC-3A (Homo sapiens), sequence (P31941 whole entry, looked up): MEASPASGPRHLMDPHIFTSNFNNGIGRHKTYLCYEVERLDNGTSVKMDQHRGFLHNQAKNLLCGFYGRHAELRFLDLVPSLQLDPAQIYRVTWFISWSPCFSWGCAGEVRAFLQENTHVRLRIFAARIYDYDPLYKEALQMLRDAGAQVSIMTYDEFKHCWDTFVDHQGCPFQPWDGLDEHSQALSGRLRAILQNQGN

| SMILES | inhibition |
| --- | --- |
| O=C(O)CCn1cc(C=C2C(=O)NC(=S)NC2=O)c(-c2cccc(Br)c2)n1 | 52.3% (active) |
| CCN(CC)CCOC(=O)c1cc2cc(COC)ccc2o1 | 80.1% (active) |

— PubChem BioAssay AID493151 (Sanford-Burnham Center for Chemical Genomics, 2011)
